Among the data in PubChem BioAssay (NCATS) are activity (max response) and Potency values, retold here.

Each structure is given as a SMILES string. Inconclusive results are not listed. Values without a mark were called inactive. Calls of active or inactive are those of the source. Calls follow the shape of the dose curve; as a rule, active = well fitted cell-killing curve with a large enough effect; inconclusive = small, poorly fitted or top-dose-only effect; inactive = flat fitted curve, though single readings scatter.

One assay is described as follows: Cellular viability qHTS for adrenocortical cancer (ACC) cell line SW-13 (AID 1963989).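 Also: cells grown in serum-free medium with ITS supplement; % is scaled to controls: 0 for no effect and ±100 for the full control effect; nearly all actives have a fitted effect of over 65% in size.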 The following applies: SW-13 ACC cells viability, CellTiter-Glo, 48 h; activity (max response): stronger effect = lower value. An outline of the steps: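 Viability was read as CellTiter-Glo luminescence after 48 h compound treatment (up to 46 uM final) of SW-13 cells grown serum-free; titration curves were fit with a four-parameter logistic model to give IC50 and efficacy.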
On the technique in general: Quantitative high-throughput screening tests each substance at several concentrations.
On to `CCNC(=O)[C@H]1O[C@@H](n2cnc3c(N)nc(NCCc4ccc(CCC(=O)O)cc4)nc32)[C@H](O)[C@@H]1O`, for which the activity (max response) was -2.22%.

With `c1ccc(CNCCNCc2ccccc2)cc1`, the activity (max response) is -0.207%.

As to `O=C(CCN1CCN2CCCC2C1)N1c2ccccc2Sc2ccc(Cl)cc21` (configuration not stated), the activity (max response) is -13.8%.

A short description of a further assay: Cellular viability qHTS for adrenocortical cancer (ACC) cell line NCI-H295R (AID 1963990). Also: nearly all actives have a fitted effect of over 60% in size. Also: potency is read from the fitted curve at half-maximal effect. The following applies: CellTiter-Glo ATP luminescence, 48 h; series mostly up to 46.1 µM. An outline of the steps:
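CellTiter-Glo ATP luminescence, read 48 h after compound addition, measured viability of NCI-H295R adrenocortical cells grown serum-free with ITS. Final concentrations spanned up to 46 uM. Data normalized to DMSO and doxorubicin, fitted for IC50 and maximal response.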
Regarding `CC[C@H](c1ccc(O)cc1)[C@@H](CC)c1ccc(O)cc1`, the Potency is 2590 nM (active).

As to `CCc1ccc(/C=C2/SC(=S)NC2=O)cc1`, the Potency was 17800 nM (active).

As to `Nc1ccc2cc3ccc(N)cc3nc2c1`, the Potency was 2590 nM (active).

For the molecule `c1ccc(CNCCNCc2ccccc2)cc1`, the Potency result is “inactive”.
